The campaign covered roughly 5,600 compounds. About 150 (2.7%) showed an effect of 50% or more. The sample holds strong results, similar compounds and a random draw of the others, so the mix is not that of the screen.
Assays:
[1] = biological target: T1, Protein deacetylase HDAC6 (Homo sapiens) (UniProt Q9UBN7); settings: at 10 µM
T1 sequence (whole entry): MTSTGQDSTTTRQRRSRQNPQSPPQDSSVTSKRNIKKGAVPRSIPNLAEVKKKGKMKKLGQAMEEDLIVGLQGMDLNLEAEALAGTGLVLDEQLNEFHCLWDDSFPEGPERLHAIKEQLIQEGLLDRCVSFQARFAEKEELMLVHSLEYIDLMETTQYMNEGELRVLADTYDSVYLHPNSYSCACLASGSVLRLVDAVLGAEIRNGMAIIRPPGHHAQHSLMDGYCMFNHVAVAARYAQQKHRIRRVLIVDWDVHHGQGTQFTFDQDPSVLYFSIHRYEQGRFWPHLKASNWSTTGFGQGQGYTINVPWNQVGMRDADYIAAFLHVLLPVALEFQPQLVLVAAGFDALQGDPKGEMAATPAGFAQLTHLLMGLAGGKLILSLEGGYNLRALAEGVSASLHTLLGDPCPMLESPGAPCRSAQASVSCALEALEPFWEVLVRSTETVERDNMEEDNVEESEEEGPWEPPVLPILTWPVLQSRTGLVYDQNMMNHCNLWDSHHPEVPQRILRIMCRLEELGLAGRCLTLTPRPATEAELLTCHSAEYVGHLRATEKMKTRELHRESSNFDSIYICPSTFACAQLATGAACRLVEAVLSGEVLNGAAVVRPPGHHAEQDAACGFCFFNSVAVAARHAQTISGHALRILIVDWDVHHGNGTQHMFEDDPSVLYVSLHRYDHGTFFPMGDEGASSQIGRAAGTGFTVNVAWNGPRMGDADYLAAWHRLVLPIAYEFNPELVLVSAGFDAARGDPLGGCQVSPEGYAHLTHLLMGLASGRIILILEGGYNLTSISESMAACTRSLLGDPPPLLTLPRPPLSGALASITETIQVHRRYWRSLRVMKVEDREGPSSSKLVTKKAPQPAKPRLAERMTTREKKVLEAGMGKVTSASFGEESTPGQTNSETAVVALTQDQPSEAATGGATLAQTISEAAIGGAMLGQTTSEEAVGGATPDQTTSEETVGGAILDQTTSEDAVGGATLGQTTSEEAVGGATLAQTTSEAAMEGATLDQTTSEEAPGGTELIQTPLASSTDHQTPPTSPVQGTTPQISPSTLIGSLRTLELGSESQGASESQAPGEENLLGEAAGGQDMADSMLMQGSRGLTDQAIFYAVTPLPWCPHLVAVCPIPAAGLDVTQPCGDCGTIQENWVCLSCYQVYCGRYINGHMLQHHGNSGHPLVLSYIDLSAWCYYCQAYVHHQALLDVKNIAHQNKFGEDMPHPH

[2] = biological target: Protein deacetylase HDAC6 (Homo sapiens) (UniProt Q9UBN7); settings: at 10 µM; remark: listed apart in the source

Compound | inhibition [1] [%] | inhibition [2] [%]
O=C(/C=C/c1ccccc1)NC(NC(=S)Nc1ccc(Cl)cc1)C(Cl)(Cl)Cl (configuration not stated) | -0.27 | 
CCC[C@@]1(CCc2ccccc2)CC(O)=C([C@H](CC)c2cccc(NS(=O)(=O)c3ccc(C(F)(F)F)cn3)c2)C(=O)O1 | -1.6 | 
O=S(=O)(O)c1ccc2[nH]c(-c3ccccc3)nc2c1 | 94.7 | 
Cc1c(CN2CCN(C(=O)[C@H](C)O)CC2)sc2c(N3CCOCC3)nc(-c3cnc(N)nc3)nc12 | -2.64 | 
COc1cc2c(NC3CCN(C4CCCCC4)CC3)nc(N3CCCN(C(C)C)CC3)nc2cc1OCCCN1CCCCC1 | -8.06 | 
Cn1ccc2cc3c(cc21)CCN3C(=O)Nc1cccnc1 | 69.4 | 
NS(=O)(=O)C#Cc1ccccc1 | -5.38 | 
CC(=O)NC[C@H]1CN(c2ccc(N3CCN(C(=O)CO)CC3)c(F)c2)C(=O)O1 | -2.46 | 
CC(C)(C)c1cc(C(=O)/C(C#N)=N/Nc2cccc(Cl)c2)no1 | 7.67 | 
CNc1cc(OC)c(C(=O)N[C@@H]2CCN(Cc3ccccc3)[C@@H]2C)cc1Cl.CNc1cc(OC)c(C(=O)N[C@H]2CCN(Cc3ccccc3)[C@H]2C)cc1Cl | 7.84 | 
O=c1cc(N2CCN(c3cccc(C(F)(F)F)c3)CC2)[nH]c(=O)n1C1CCCCC1 | -1.42 | 
C1Cc2[nH]nc(-c3nn[nH]n3)c2C1 | -4.01 | 
O=C1Nc2cc(Br)ccc2/C1=C1/Nc2ccccc2/C1=N\O | 2.55 | 
Cc1cccc(C)c1NC(=O)/N=C1\CCCN1C | -2.32 | 
O=c1c(-c2ccc(O)cc2)coc2c(C3OC(CO)C(O)C(O)C3O)c(O)ccc12 (configuration not stated) | -5.66 | 
Cn1cc(C2=C(c3ccc(Cl)cc3Cl)C(=O)NC2=O)c2ccccc21 | -3.78 | 
O=c1c(O)c(-c2cc(O)c(O)c(O)c2)oc2cc(O)cc(O)c12 | 6.61 | 
O=C1COc2nccc(-c3ccccc3F)c2CN1Cc1cc(C(F)(F)F)cc(C(F)(F)F)c1 | -5.84 | 
O=C(CCNNC(=O)c1ccncc1)NCc1ccccc1 | -3.21 | 
CC(C(=O)O)c1ccc2c(c1)CC(=O)c1ccccc1S2 (configuration not stated) | -3.15 | 
Cc1nc(C#Cc2ccnc(Cl)c2)c(C)n1-c1ccc(F)cc1 | -3.13 | 
COc1ccc(-c2oc3c(CC=C(C)C)c(O)cc(O)c3c(=O)c2O)cc1 | 6.17 | 

Compound | inhibition [1] [%] | inhibition [2] [%]
COc1cc(C(=O)NC2CCCNC2)cc(OC)c1OC (configuration not stated) | -2.46 | 
O=c1c2ccccc2nc2n1CCc1c-2[nH]c2ccccc12 | 7.17 | 
O=C(CCCCCCC(=O)Nc1cccnc1)NO | 98.1 | 
O=C(O)c1cc(-c2ccccc2)nc2ccccc12 | -1.66 | 
CC1(C)Oc2ccc(C#N)cc2[C@H](N(Cc2ncc[nH]2)c2ccc(Cl)cc2)[C@H]1O | 5.57 | 
FLUPENTIXOL, CHEMBL6066864 |  | 14.4
O=S1(=O)N[C@H]2CCCN2c2ccccc21 | -6.18 | 
O=c1ccc2c(OCCCCOc3ccccc3)c3ccoc3cc2o1 | -4.23 | 
NC1(C(=O)N[C@@H](CCO)c2ccc(Cl)cc2)CCN(c2nc[nH]c3nccc2-3)CC1 | 5 | 
CC(=O)N(OCc1ccccc1)[C@@H]1c2cc(C#N)ccc2OC(C)(C)[C@H]1O | 0.48 | 
CCOc1cccc(NC(=O)c2ccc(N3CCCC3)c(C(F)(F)F)c2)c1 | 0.15 | 
O=C(O)c1ccccc1Nc1ccc(CCc2ccc(Cl)c(Cl)c2)cc1 | -6.85 | 
CCOC(=O)c1c(C)n(C)c2ccc(O)cc12 | 0.03 | 
CCOc1ccc(-c2ccc(Cn3c(CC(C)(C)C(=O)O)c(SC(C)(C)C)c4cc(OCc5ccc(C)cn5)ccc43)cc2)cn1 | -4.44 | 
O=C1S/C(=C\c2ccc(OCc3cccc(B(O)O)c3)cc2)C(=O)N1Cc1ccc(F)cc1 | 8.15 | 
CSc1ccc(OCc2ncc([N+](=O)[O-])n2C)cc1 | 20.2 | 
CCc1nc(C(N)=O)c(Nc2ccc(N3CCC(N4CCN(C)CC4)CC3)c(OC)c2)nc1NC1CCOCC1 | 0.8 | 
COC(=O)[C@H](NC(=O)c1cc(-c2ccccc2)nc2ccccc12)c1ccccc1 | 0.79 | 
O=C(O)c1ccc(NC(=O)[C@H](Cc2ccc(O)cc2)NC(=O)c2ccccc2)cc1 | 3.32 | 
OC(c1ccc(-c2ccc(CN3CCN(Cc4ccncc4)CC3)cc2)c(F)c1)(C(F)(F)F)C(F)(F)F | -2.34 | 
Cc1ccc(NC2=CC(=O)c3sc(C)nc3C2=O)cc1 | 58.6 | 
N=C(N)c1cc2ccc(OC(=O)c3cccs3)cc2s1 | 98.3 | 

Compound | inhibition [1] [%] | inhibition [2] [%]
CC(=O)/N=c1/sc(S(N)(=O)=O)nn1C | 0.67 | 
Nc1ncccc1-c1nc2ccc(-c3ccccc3)nc2n1-c1ccc(C2(N)CCC2)cc1 | 0.11 | 
COc1ccc(-c2cc(=O)c3c(O)cc(O)cc3o2)cc1O | 52.3 | 
Cc1cc(Cl)ccc1OCCCC(=O)NO | 87.1 | 
O=C(NO)c1ccc(O)c(O)c1 | 56.3 | 
N=C1NC(=O)/C(=C/c2ccc(O)cc2)S1 | 14 | 
O=C(CCCCCCC(=O)NO)NO | 96.5 | 
CC(C)(C)c1ccc(S(=O)(=O)Nc2ccc(Cl)cc2C(=O)c2cc[n+]([O-])cc2)cc1 | -2.23 | 
CARBOPLATIN, CHEMBL1351 |  | -2.28
CN1CC(=O)N=C1NC(=O)Nc1cccc(Cl)c1 | 90.4 | 
Cc1sc(C)c(C(=O)NC2(c3ccc(C(=O)O)cc3)CC2)c1Cc1ccc(C(F)(F)F)cc1 | 3.37 | 
COc1ccc2[nH]c(SCc3ncc(C)c(OC)c3C)nc2c1 | 7.26 | 
O[C@H]1CC[C@H](Nc2nc(-c3ccccc3)nc3[nH]ccc23)CC1 | 2.15 | 
CC(C)(N)c1nc(-c2ccc(OC(F)(F)F)cc2)c[nH]1 | 3.83 | 
CC(C)[C@H](C(=O)Nc1ccc(C(=O)NO)cc1)c1ccccc1 | 98 | 
O[C@H]1CC[C@H](Nc2ncc3nc(Nc4c(F)cc(F)cc4F)n([C@H]4CCOC4)c3n2)CC1 | -4.44 | 
Cc1cc(/C(=C\Nc2ccc(Cl)cc2)C(=O)Nc2ccc(Cl)cc2)on1 | -2.63 | 
N#C/C(=C\c1ccc(O)c(O)c1)C(=O)NCCCc1ccccc1 | 17.5 | 
CSc1ccc([C@H]2CN3CCC[C@H]3c3ccccc32)cc1 (racemic) | -1.09 | 
CN[C@@H](C)C(=O)N[C@H](C(=O)N1CCC[C@H]1C(=O)Nc1sc(-c2ncco2)nc1-c1ccccc1)C1CCCCC1 | -6.76 | 
Cc1cc(C)c(N(Cc2ccccc2)S(=O)(=O)c2ccc(OCCNC(=O)c3cc4ccccc4o3)cc2)c(C(=O)NO)c1 | -0.11 | 
NS(=O)(=O)c1nn2cc(-c3ccccc3)nc2s1 | 82 | 

Compound | inhibition [1] [%] | inhibition [2] [%]
CCCCNc1ncc(-c2ccc(CN3CCOCC3)cn2)c(N[C@H]2CC[C@H](O)CC2)n1 | -9.04 | 
BIS(MALTOLATO)OXOVANADIUM(IV), CHEMBL286447 |  | 1.5
C/C(=N\c1ccccc1N)c1c(C)cc(=O)n(O)c1O | 2.45 | 
N[C@H](C(=O)O)c1ccc(O)c(C(=O)O)c1 | -4.47 | 
CCCCNc1ncc2c(-c3ccc(CN4CCN(C)CC4)cc3)cn([C@H]3CC[C@H](O)CC3)c2n1 | 5.61 | 
CC(C)(CC(=O)N1CCCC1)NCC(=O)N1C[C@@H](F)C[C@H]1C#N | 1.6 | 
Cc1cc(SCc2sc(-c3ccc(C(F)(F)F)cc3)nc2C)ccc1OCC(=O)O | 3.31 | 
Cc1ccc(S(=O)(=O)OCC(=O)Nc2ccc(C(=O)O)c(O)c2)cc1 | -5.6 | 
c1ccc2c(c1)-c1nc-2nc2[nH]c(nc3nc(nc4[nH]c(n1)c1ccccc41)-c1ccccc1-3)c1ccccc21 | -0.22 | 
FC(F)(F)c1ccc(Nc2ncnc3cc(-c4ncccc4C(F)(F)F)ccc23)cc1 | 6.46 | 
Cc1cccc(NC(=O)CN2CCC(c3ccccn3)CC2)c1 | 32 | 
N#Cc1c(N)nc(SCc2csc(-c3ccc(Cl)cc3)n2)c(C#N)c1-c1ccc(OCCO)cc1 | 2.06 | 
O=C(O)c1cc(=O)c2ccccc2o1 | 10.2 | 
C[C@H](NCc1ccc(OCc2cccc(F)c2)cc1)C(N)=O | 88.8 | 
O=C(Nc1ccc(S(=O)(=O)Nc2nccs2)cc1)C(c1ccccc1)c1ccccc1 | -1.03 | 
ACRIFLAVINE HYDROCHLORIDE, CHEMBL5219995 |  | 7.54
COC(=O)CC1CC(c2ccc(O)cc2)=NO1 (configuration not stated) | 68.8 | 
Cn1cc(C2=C(c3cn(CCCSC(=N)N)c4ccccc34)C(=O)NC2=O)c2ccccc21 | -0.14 | 
O=C(NC1CCN(CCc2c[nH]c3ccccc23)CC1)c1ccccc1 | 22.6 | 
c1nc2c(NC3CCCCC3)nc(Nc3ccc(N4CCOCC4)cc3)nc2[nH]1 | -4.12 | 
O=c1cc(-c2ccccc2)oc2cc(O)cc(O)c12 | 72.7 | 
